PubChem BioAssay (NCATS)
Records with an inconclusive call do not appear. Calls of active or inactive are those of the source. Calls come from the whole dose curve; as a rule, active = well fitted cell-killing curve with a large enough effect; inconclusive = small, poorly fitted or top-dose-only effect, or effect the other way; inactive = no such curve, though single readings can be large or run the other way.

test: Quantitative High-Throughput drug screen in 47 multiple myeloma cell lines against the NCATS MIPE library collection: PCM6_Riken cell viability assay (AID 1919870); details: CellTiter-Glo ATP, 48 h; series mostly up to 45.8 µM; viability (% of control): at the top concentration; note: nearly all actives have a fitted effect of over 30% in size;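 for viability (% of control): 100% = DMSO-only wells and 0% = media-only wells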
Procedure, shortened: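 Cells were exposed to library compounds for 48 hours, after which ATP was measured by CellTiter-Glo. Signal was taken as median relative luminescence units.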
Potency is the fitted concentration of half-maximal effect.

| Structure (SMILES) | viability (% of control) | Potency |
| --- | --- | --- |
| C1=C2CCCN[C@H]2[C@@H]2C[C@H]1[C@@H]1CCCCN1C2 | 123% (inactive) | – |
| CC(=Cc1csc(C)n1)[C@@H]1C[C@H]2O[C@@H]2CCC[C@H](C)[C@@H](O)[C@@H](C)C(=O)C(C)(C)[C@@H](O)CC(=O)O1 | 87.4% (inactive) | – |
| C[C@@H]1CC[C@H]2[C@@H](C)C(=O)O[C@@H]3O[C@@]4(C)CC[C@H]1[C@]32OO4 | – | 6.62 µM (active) |
| CO[C@H]1CCC(O[C@H]2C[C@H]([C@]3(C)CC[C@]4(C[C@H](O)[C@@H](C)[C@@H]([C@@H](C)C=C(C)C(=O)[C@H](C)C[C@H](C)C(=O)O)O4)O3)O[C@]3(O[C@@H]([C@H]4O[C@@](O)(CO)[C@H](C)C[C@H]4C)C[C@H]3C)[C@H]2C)O[C@H]1C (some centres undefined) | – | 0.935 µM (active) |
| COC1=CC(C)=C[C@@H](C)[C@@H](O)[C@@H](C)CC(C)=CC=C[C@H](OC)[C@H]([C@@H](C)[C@@H](O)[C@H](C)[C@@]2(O)C[C@@H](O)[C@H](C)[C@@H](C(C)C)O2)OC1=O | – | 9.35 µM (active) |
| O=c1[nH]c2ccc(Cl)cc2c(N[C@@H]2CN3CCC2CC3)c1-c1nc2ccccc2[nH]1 | – | 0.166 µM (active) |
| CC(C)(C)[C@]1(O)C[C@@H]2OC(=O)C[C@@]23C(=O)O[C@@H]2OC(=O)[C@H](O)C213 (some centres undefined) | 127% (inactive) | – |
| COc1ccc(N(C(=O)Oc2c(C)cccc2C)c2ccnc(Nc3ccc(N4CCN(C)CC4)cc3)n2)c(OC)c1 | – | 16.6 µM (active) |
| C[C@@H]1[C@H](O)[C@@H](C)C=CC=CCCC=CC=CC=CC=C[C@H](O[C@H]2O[C@@H](C)[C@H](O)[C@@H](N)[C@@H]2O)CC2O[C@](O)(C[C@@H](O)[C@H](O)CC[C@@H](O)C[C@@H](O)C[C@@H](O)CC(=O)O[C@H]1C)C[C@H](O)[C@H]2C(=O)O | 129% (inactive) | – |
